# Data published in PubChem BioAssay.
# Experiments:
# [1] = system: Human papillomavirus type 1a protein E7 (residues 44-93); experiment: small molecules binding HPV E7 44-93 – biochemical, small-molecule microarray, residues 44-93, 635 nm fluorescence, primary screen (AID 1108); details: fluorescence 635 nm, higher = more signal;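 further: E7 fragment applied at 1 µg/mL in TBST for 1 h at 4 C; score combines spot fluorescence with its signal to noise ratio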
# [2] = hepatitis C replication reporter changes, two-sided – Huh7 cells, luciferase reporter, HCV replication inhibitor project, primary screen (AID 1109); details: Huh7 HCV replicon luciferase reporter, 48 h; higher = more signal;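 further: huh7 hepatoma cells harbouring a luciferase neomycin HCV replicon reporter; luciferase luminescence as measure of HCV replicon replication; test concentration not given here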
# [3] = biological target: Left-right determination factor 2 (Homo sapiens) (UniProt O00292); experiment: small molecules binding LEFTY2 protein – biochemical, small-molecule microarray, 635 nm fluorescence scan, primary screen (AID 1110); details: higher = more signal
# Sequence of Left-right determination factor 2 (Homo sapiens) (O00292 whole entry, looked up): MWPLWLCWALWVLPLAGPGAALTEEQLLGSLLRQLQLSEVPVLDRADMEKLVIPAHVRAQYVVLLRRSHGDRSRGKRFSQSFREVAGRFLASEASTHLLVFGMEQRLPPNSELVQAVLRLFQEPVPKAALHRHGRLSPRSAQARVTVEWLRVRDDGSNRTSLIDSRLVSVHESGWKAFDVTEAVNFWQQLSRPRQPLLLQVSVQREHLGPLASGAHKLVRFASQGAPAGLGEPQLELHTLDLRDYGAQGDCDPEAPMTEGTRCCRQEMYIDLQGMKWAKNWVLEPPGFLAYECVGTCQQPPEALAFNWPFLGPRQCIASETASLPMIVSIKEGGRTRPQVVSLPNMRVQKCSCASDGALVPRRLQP
# [4] = biological target: Calmodulin-1 (Homo sapiens) (UniProt P0DP23); experiment: small molecules binding calmodulin-1 with EGTA – biochemical, small-molecule microarray, Cy5-labelled CALM1, profiling panel (AID 1111); details: Cy5-CALM1 binding fluorescence, higher = more signal;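 further: labelled calmodulin applied in Tris saline Tween buffer holding calcium plus EGTA and DTT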
# [5] = biological target: Calmodulin-1 (Homo sapiens) (UniProt P0DP23); experiment: small molecules binding Ca-loaded calmodulin-1 – biochemical, small-molecule microarray, Cy5-labelled CALM1, plus calcium, artefact control for SMM control-protein annotation, profiling panel (AID 1112); details: Cy5-CALM1 binding fluorescence, higher = more signal;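 further: score merges spot fluorescence with signal to noise from triplicate slides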
# [6] = probe aWnt5a binding to arrayed compounds – biochemical, biotinylated probe, 635/667 nm fluorescence, primary screen (AID 1113); details: small-molecule microarray, higher = more signal;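 further: score merges 667 nm fluorescence intensity with signal-to-noise per printed feature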
# [7] = probe aShh binding to arrayed compounds – biochemical, biotinylated probe, 635/667 nm fluorescence, primary screen (AID 1114); details: small-molecule microarray, higher = more signal;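 further: probe is biotin-labelled aShh protein from a stem cell growth factor screen; measures binding of labelled protein to compounds printed on the slide; score merges feature fluorescence at 667 nm with signal-to-noise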
# [8] = probe aNog binding to arrayed compounds – biochemical, biotinylated probe, 635/667 nm fluorescence, primary screen (AID 1115); details: small-molecule microarray, higher = more signal;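 further: probe is biotinylated aNog protein used at 0.15 µg/mL for 1 h at 4 C; z-score combines 667 nm fluorescence of each spot with its signal to noise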
# [9] = biological target: Torsin-1A-interacting protein 1 (Homo sapiens) (UniProt Q5JTV8); experiment: compound microarray binding of lysate hLAP1 – cell lysate, small-molecule microarray, COS7 lysate, 635/667 nm fluorescence, primary screen (AID 1116); details: 635 nm fluorescence, higher = more signal
# Sequence of Torsin-1A-interacting protein 1 (Homo sapiens) (Q5JTV8 whole entry, looked up): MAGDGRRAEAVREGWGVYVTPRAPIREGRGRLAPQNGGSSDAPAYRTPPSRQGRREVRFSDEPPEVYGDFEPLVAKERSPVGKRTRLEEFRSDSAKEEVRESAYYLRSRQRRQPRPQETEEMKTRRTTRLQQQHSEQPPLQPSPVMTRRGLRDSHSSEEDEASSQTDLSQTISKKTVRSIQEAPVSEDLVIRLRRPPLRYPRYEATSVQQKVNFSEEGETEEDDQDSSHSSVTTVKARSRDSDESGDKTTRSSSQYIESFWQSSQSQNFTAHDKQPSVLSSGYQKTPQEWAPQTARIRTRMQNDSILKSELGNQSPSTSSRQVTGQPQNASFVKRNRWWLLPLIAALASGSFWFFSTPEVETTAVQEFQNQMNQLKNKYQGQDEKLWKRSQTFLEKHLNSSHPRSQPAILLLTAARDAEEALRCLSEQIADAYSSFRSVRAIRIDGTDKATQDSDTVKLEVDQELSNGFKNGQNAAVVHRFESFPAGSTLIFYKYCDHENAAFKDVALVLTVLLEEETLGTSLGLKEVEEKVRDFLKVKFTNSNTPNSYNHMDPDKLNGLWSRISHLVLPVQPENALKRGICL
# [10] = biological target: Alpha-bungarotoxin (Bungarus multicinctus) (UniProt P60615); experiment: compounds binding labelled alpha-BTX control protein – biochemical, small-molecule microarray, Alexa647 label, 635/667 nm fluorescence, artefact control for SMM control protein annotation, profiling panel (AID 1117); details: alpha-BTX-A647 binding fluorescence, higher = more signal
# Sequence of Alpha-bungarotoxin (Bungarus multicinctus) (P60615 whole entry, looked up): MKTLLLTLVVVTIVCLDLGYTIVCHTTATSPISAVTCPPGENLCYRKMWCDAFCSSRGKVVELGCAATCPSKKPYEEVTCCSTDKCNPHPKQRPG
Structure (SMILES),composite z-score [1],z-score [2],composite z-score [3],composite z-score [4],composite z-score [5],composite z-score [6],composite z-score [7],composite z-score [8],composite z-score [9],composite z-score [10]
CC(CCN1CCCCc2nc(C)c(C)cc21)=NOC[C@@H](O)[C@H]1O[C@@H]2OC(C)(C)O[C@@H]2[C@H]1O,-0.902,0.0388,1.39,-0.554,-1.3,-0.124,-0.0626,0.0254,-0.219,0.969
C=CC[C@@H]1C=C[C@H](ON=CC[C@@H]2C=C[C@H](OC(C)=O)[C@@H](COC(C)=O)O2)[C@@H](CO)O1,1.25,0.563,0.514,0.501,-0.0909,0.423,0.113,-0.467,0.223,1.86
CCc1cc2c(nc1CC)CCN(CCC(C)=NOC(C)CN1CCCCc3nc(C)c(C)cc31)C2 (stereo not given),1.38,-4.08,0.772,0.499,0.455,-0.0735,0.0639,-0.1,0.272,0.946
CC(C)(C)N1C(=O)[C@H]2[C@H]3[C@H](O)[C@H](O)CC(=NNC(=O)OCc4ccccc4)[C@@H]3CC[C@H]2C1=O,0.594,0.508,0.432,-0.213,-0.412,-0.0721,-0.399,-0.137,0.505,0.162
CCOC(=O)[C@H](Cc1ccccc1)NC(=O)CCC1CC(OC(=O)NCc2cccc3ccccc23)CC2(CCCC(COC(=O)NCc3ccc4c(c3)OCO4)O2)O1 (stereo not given in full),0.524,1.08,0.284,-0.29,-0.457,-0.104,0.214,-0.299,0.629,-0.382
COC(=O)CC=C[C@@H](C)[C@@H](C=NOC[C@@H](O)COCc1ccco1)OC,0.134,0.674,0.999,-0.809,-2.21,-0.172,-0.243,-0.353,0.329,-0.741
COC(=O)[C@H](C)NC(=O)CCC1CC(OC(=O)NCc2ccc3c(c2)OCO3)CC2(CCCC(COC(=O)NCCC(C)C)O2)O1 (stereo not given in full),1.37,-0.166,0.694,-0.107,-0.682,-0.0977,-0.0553,-0.0047,0.302,1.48
C=CC[C@@H]1C=C[C@H](Oc2ccc(C)cc2)[C@@H](COC(=O)NCc2cccc3ccccc23)O1,0.286,-2.78,0.129,-0.716,-0.547,-0.0271,-0.0793,-0.0496,0.0431,-0.212
C[C@@H]1CC[C@H]2C(=O)OC(CN3C(=O)c4ccccc4C3=O)CN2[C@H]1c1ccc(Br)cc1 (stereo not given in full),0.901,0.302,0.113,1.53,0.772,-0.091,0.111,0.243,0.419,0.666
CO[C@@H](C(C)C)[C@@H](C)C1OC(=O)CC1O (stereo not given in full),-0.175,0.975,0.0752,-0.32,0.192,-0.232,-0.171,-0.478,-0.214,-0.427
COC(=O)[C@@H]1CC[C@H](C)[C@@H](c2ccc(Br)cc2)N1C[C@@H](O)CN=[N+]=[N-],0.29,-0.779,0.445,-0.178,-0.437,-0.0403,0.0494,-0.0103,0.289,-0.291
CC1(C)O[C@H]2O[C@H]([C@H](O)CON=C3[C@H]4CCn5c(=O)n(-c6ccccc6)c(=O)n5[C@H]4[C@H](O)[C@@H]4O[C@H]34)[C@H](O)[C@H]2O1,-1.32,-0.0374,0.257,0.759,0.118,-0.0748,-0.501,0.222,-0.144,0.168
CCOC(=O)CCN1C(=O)[C@H]2[C@H]3[C@H](O)[C@H](O)CC(=NNC(=O)OCc4ccc(OC)cc4)[C@H]3CC[C@H]2C1=O,0.451,-2.44,0.214,-0.211,-0.509,0.0243,0.0121,0.0236,-0.176,0.354
CC(C)[C@@H](OCc1ccccc1)[C@H](C)CON=C1[C@H]2CCn3c(=O)n(-c4ccccc4)c(=O)n3[C@H]2[C@H](O)[C@@H]2O[C@H]12,0.416,-4.23,0.677,-0.404,-0.366,-0.147,-0.134,-0.124,-0.005,0.251
C=CCOCC1CN2[C@@H](CC[C@@H](C)[C@@H]2c2ccc(Br)cc2)C(=O)O1 (stereo not given in full),0.157,-0.121,0.0328,-0.457,-0.78,-0.219,-0.154,-0.196,0.0323,0.101
COC(=O)[C@H](C)NC(=O)CCC1CC(OC(=O)NCc2ccc3c(c2)OCO3)CC2(CCCC(COC(=O)NCc3ccccc3)O2)O1 (stereo not given in full),1.25,0.188,0.508,0.202,-0.558,-0.001,-0.0709,-0.258,0.179,0.159
CCN1C(=O)[C@H]2[C@H]3[C@H](O)[C@H](O)CC(=NOCC[C@@H]4C=C[C@H](OC(C)=O)[C@@H](COC(C)=O)O4)[C@@H]3CC[C@H]2C1=O,-0.263,-1.04,0.736,-0.207,-0.225,0.0102,0.0899,0.029,-0.359,0.391
